In PubChem BioAssay (EPA / NIEHS):
Results filed as inconclusive are left out. The source made the active and inactive calls. The calls were made as follows: active = hit-call score of the fitted dose curve at least 0.9, where 1 is the maximum; inconclusive = response in the unintended direction; inactive = score below 0.9.

Assays:
[1] = TOX21_p53_BLA_p2_viability: Viability Assessment in the Tox21 HCT-116 p53 Agonism Beta-lactamase Assay, Phase 2 (AID 2283591);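 also: compound exposure lasted 16 h at 37 °C; actives lower the ATP signal meaning cytotoxicity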
Method in brief: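 HCT-116 p53-bla cells (4000/well) rested 5 h at 37C, then received compounds in DMSO (217-fold dilution) for 16 h at 37C, 5% CO2. After the CCF4 read, CellTiter-Glo was added; ATP luminescence was read after 30 min at room temperature.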

[2] = molecular target: Cellular tumor antigen p53 (Homo sapiens) (UniProt P04637); test: TOX21_p53_BLA_p2_ratio: Tox21 HCT-116 p53 Agonism Beta-lactamase Assay, Ratio, Phase 2 (AID 2283592)
Sequence of Cellular tumor antigen p53 (Homo sapiens) (P04637 whole entry, looked up): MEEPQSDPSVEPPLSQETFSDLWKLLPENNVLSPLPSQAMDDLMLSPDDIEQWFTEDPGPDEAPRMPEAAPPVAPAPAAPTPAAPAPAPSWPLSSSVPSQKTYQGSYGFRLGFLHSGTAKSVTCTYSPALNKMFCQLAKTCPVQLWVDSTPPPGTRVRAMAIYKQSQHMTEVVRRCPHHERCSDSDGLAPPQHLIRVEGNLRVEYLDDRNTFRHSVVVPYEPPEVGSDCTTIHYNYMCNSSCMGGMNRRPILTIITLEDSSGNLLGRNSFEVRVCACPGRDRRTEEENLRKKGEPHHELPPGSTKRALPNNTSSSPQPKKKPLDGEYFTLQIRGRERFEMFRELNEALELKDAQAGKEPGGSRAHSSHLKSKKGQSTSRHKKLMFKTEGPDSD
Method in brief: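 In this cell-based reporter format, HCT116 cells were dosed with chemicals delivered from DMSO by 217-fold dilution and incubated 16 h at 37C. Emission at 460 and 530 nm after 2 h CCF4-AM loading provided the ratio, fitted upward versus DMSO.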

[3] = TOX21_p53_BLA_p3_viability: Viability Assessment in the Tox21 HCT-116 p53 Agonism Beta-lactamase Assay, Phase 3 (AID 2283593);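 also: cells exposed to compound for 16 h before reading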
Method in brief: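 HCT-116 cells (4000/well) rested 5 h at 37C, then got DMSO compounds by pin tool (217-fold dilution) for 16 h at 37C, 5% CO2. After the bla read, CellTiter-Glo was added and luminescence read at 30 min, room temperature.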

[4] = TOX21_p53_BLA_p4_viability: Viability Assessment in the Tox21 HCT-116 p53 Agonism Beta-lactamase Assay, Phase 4 (AID 2283597);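 also: hits lower the luminescence signal meaning cytotoxicity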
Method in brief: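 We seeded HCT116 p53 reporter cells at 4000/well and waited 5 h. We then added compounds in DMSO at a 217-fold dilution and incubated for 16 h. Viability was read as CellTiter-Glo luminescence after 30 min at RT.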

[5] = molecular target: Cellular tumor antigen p53 (Homo sapiens) (UniProt P04637); test: TOX21_p53_BLA_p5_ratio: Tox21 HCT-116 p53 Agonism Beta-lactamase Assay, Ratio, Phase 5 (AID 2283599)
Method in brief: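 HCT-116 cells carrying a p53-inducible beta-lactamase reporter were seeded at 4000 cells/well and dosed after 5 h with compound in DMSO (217-fold dilution). After 16 h at 37C, CCF4-AM substrate was added for 2 h, and the 460/530 nm emission ratio was scored as gain-of-signal versus DMSO.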

[6] = TOX21_p53_BLA_p5_viability: Viability Assessment in the Tox21 HCT-116 p53 Agonism Beta-lactamase Assay, Phase 5 (AID 2283600)
Method in brief: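 Compounds, pinned from DMSO at 217-fold dilution, were left on the cells for 16 h. The viability endpoint was ATP content measured by CellTiter-Glo luminescence, where falling signal reflects cytotoxicity.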

[7] = molecular target: Cellular tumor antigen p53 (Homo sapiens) (UniProt P04637); test: TOX21_p53_BLA_p4_ratio: Tox21 HCT-116 p53 Agonism Beta-lactamase Assay, Ratio, Phase 4 (AID 2283601)
Method in brief: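 HCT116 cells carrying an inducible beta-lactamase reporter were plated at 4000 cells/well, rested 5 h, then exposed to compounds in DMSO (217-fold dilution) for 16 h at 37C. CCF4-AM substrate was loaded 2 h at room temperature; 460/530 nm emission ratio scored gain-of-signal versus DMSO.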

[8] = molecular target: Thyroid hormone receptor alpha (Rattus norvegicus) + Thyroid hormone receptor beta (Rattus norvegicus) (UniProt P18113+P63059); test: TOX21_TR_LUC_GH3_Antagonist_Followup: Tox21 GH3 Thyroid Hormone Receptor Antagonism Luciferase Follow-Up Assay (AID 2283942)
Method in brief: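 Rat pituitary GH3 cells with a TRα/TRβ-driven luciferase reporter, 5 h attachment, then 15 concentrations (92 uM to 5nM final) plus 1.0 nM T3 agonist, 24 h at 37C/5% CO2. ONE-Glo luminescence; signal change fitted against DMSO baseline.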

[9] = molecular target: THRA (gene 7067) (UniProt P10827); test: TOX21_TRA_COA_Antagonist_Followup_ratio: Tox21 Thyroid Hormone Receptor alpha Antagonism through Coactivator Recruitment Follow-Up Assay, Ratio (AID 2283953)
Sequence of THRA (gene 7067) (P10827 whole entry, looked up, the tested form may be a part): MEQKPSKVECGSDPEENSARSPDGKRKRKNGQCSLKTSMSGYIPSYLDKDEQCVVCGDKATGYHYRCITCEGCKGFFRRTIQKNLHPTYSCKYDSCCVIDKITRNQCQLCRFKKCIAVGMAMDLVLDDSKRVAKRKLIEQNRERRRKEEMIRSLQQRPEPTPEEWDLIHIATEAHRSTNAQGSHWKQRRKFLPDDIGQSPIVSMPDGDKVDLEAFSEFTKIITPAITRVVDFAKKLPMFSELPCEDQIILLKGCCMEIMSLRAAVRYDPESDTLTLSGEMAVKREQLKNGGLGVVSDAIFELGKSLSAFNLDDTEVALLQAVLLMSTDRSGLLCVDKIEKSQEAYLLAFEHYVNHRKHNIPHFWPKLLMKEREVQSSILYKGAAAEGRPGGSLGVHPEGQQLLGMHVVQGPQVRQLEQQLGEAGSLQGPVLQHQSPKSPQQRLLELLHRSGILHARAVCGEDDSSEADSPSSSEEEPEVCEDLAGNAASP
Method in brief: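 520:495 nm emission ratio (excitation 340 nm) reports fluorescein-SRC-2 peptide recruitment to GST-TRα LBD by TR-FRET with Tb anti-GST antibody. Values were normalized to DMSO (0%) and T3 control wells (100%); loss of signal indicated antagonism.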

[10] = molecular target: THRB (gene 7068) (UniProt P10828); test: TOX21_TRB_COA_Antagonist_Followup_ratio: Tox21 Thyroid Hormone Receptor beta Antagonism through Coactivator Recruitment Follow-Up Assay, Ratio (AID 2283967)
Sequence of THRB (gene 7068) (P10828 whole entry, looked up, the tested form may be a part): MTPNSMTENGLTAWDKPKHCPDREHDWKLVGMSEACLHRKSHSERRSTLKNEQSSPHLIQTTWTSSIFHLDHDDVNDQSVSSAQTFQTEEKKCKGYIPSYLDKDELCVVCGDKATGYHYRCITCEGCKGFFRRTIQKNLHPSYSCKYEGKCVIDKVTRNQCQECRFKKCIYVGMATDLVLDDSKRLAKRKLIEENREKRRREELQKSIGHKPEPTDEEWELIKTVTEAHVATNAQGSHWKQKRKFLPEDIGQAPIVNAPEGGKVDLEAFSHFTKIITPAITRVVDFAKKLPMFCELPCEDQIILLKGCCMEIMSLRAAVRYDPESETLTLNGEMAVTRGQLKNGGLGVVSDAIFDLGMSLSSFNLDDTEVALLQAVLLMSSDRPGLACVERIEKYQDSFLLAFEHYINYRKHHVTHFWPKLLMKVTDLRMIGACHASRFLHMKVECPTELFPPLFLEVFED
Method in brief: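 Cell-free TR-FRET coactivator recruitment with GST-tagged TRβ LBD (5.0 nM) and fluorescein-labeled SRC-2 peptide (200 nM) detected by terbium anti-GST antibody (2 nM). The 520:495 nm emission ratio was normalized to DMSO (0%) and T3 (100%).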

[11] = TOX21_TR_RXR_BLA_Antagonist_Followup_viability: Viability Assessment in the Tox21 Thyroid Hormone Receptor beta Retinoid X Receptor alpha (RXRa) Antagonism Beta-lactamase (BLA) Follow-Up Assay (AID 2283979)
Method in brief: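 RXRa-UAS-bla HEK293T cells seeded 2,500/well in phenol red-free DMEM with 2% charcoal-stripped FBS, attached 5 h, then exposed to compounds at 11 concentrations in triplicate for 16 h at 37C/5% CO2. Viability read by CellTiter-Glo ATP luminescence; bidirectional fit versus DMSO.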

[12] = molecular target: THRB (gene 7068) (UniProt P10828); test: TOX21_TRB_BLA_Antagonist_Followup_ratio: Tox21 Thyroid Hormone Receptor beta Antagonism Beta-lactamase (BLA) Follow-Up Assay, Ratio (AID 2283958)
Method in brief: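 HEK293T cells with a GAL4-TRb LBD fusion and UAS-bla reporter, 3,000 cells/well in phenol red-free DMEM with 2% charcoal-stripped FBS. Exposed 18 h at 37C to 11 concentrations in triplicate; CCF4 460:530 nm ratio after 2 h, DMSO-referenced.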

[13] = TOX21_TRB_BLA_Antagonist_Followup_viability: Viability Assessment in the Tox21 Thyroid Hormone Receptor beta Antagonism Beta-lactamase (BLA) Follow-Up Assay (AID 2283961)
Method in brief: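 Viability read as CellTiter-Glo ATP luminescence (loss of signal = cytotoxicity) in the same plates as the TRβ-bla readout. TRβ-LBD/GAL4 UAS-bla HEK293T cells were exposed to compounds, 11 concentrations in triplicate, for 18 h at 37C/5% CO2.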

Measured: outcome

Cc1cc(-c2ccc(N=Nc3ccc4c(S(=O)(=O)O)cc(S(=O)(=O)O)c(N)c4c3O)c(C)c2)ccc1N=Nc1ccc2c(S(=O)(=O)O)cc(S(=O)(=O)O)c(N)c2c1O
inactive: [1] | [2] | [3] | [4] | [5] | [6] | [7]

O=C1c2ccccc2C(=O)N1CCl
inactive: [1] | [2] | [3] | [4] | [5] | [6] | [7]

CCOc1ccc(N=Nc2ccc(N)cc2N)cc1
inactive: [1] | [2] | [3] | [4] | [5] | [6] | [7]

CN(C)C/C=C(/c1ccc(Br)cc1)c1cccnc1
inactive: [1] | [2] | [3] | [4] | [5] | [6] | [7]

CC(=O)[C@H]1CC[C@H]2[C@@H]3C=CC4=CC(=O)CC[C@@]4(C)[C@@H]3CC[C@]12C
not listed: [12] | [13]
inactive: all other assays above

CC(=O)Nc1cccc(O)c1
inactive: [1] | [2] | [3] | [4] | [5] | [7]

Cc1c(Nc2ncccc2C(=O)O)cccc1C(F)(F)F
inactive: all assays above

CCCCCCCCCOC(=O)c1ccccc1C(=O)OCCCCCCCCC
inactive: [1] | [2] | [3] | [4] | [5] | [7]

CN1CCN(c2cc3c(nn2)Oc2ccccc2N3C)CC1
inactive: [1] | [2] | [3] | [4] | [5] | [6] | [7]

CC(C)Cc1ccc(CC(=O)O)cc1
inactive: [1] | [2] | [3] | [4] | [5] | [7]

CN1CCC(OC(=O)C(Oc2ccc(Cl)cc2)Oc2ccc(Cl)cc2)CC1
inactive: [1] | [2] | [3] | [4] | [5] | [7]
